These results are taken from PubChem BioAssay AID1159524 (National Center for Advancing Translational Sciences (NCATS), 2015).

Hit rate of the full screen: of about 410,000 compounds, about 5,100 (1.2%) were called active. Roughly 8% stayed inconclusive and do not appear here. The full list was thinned out, with actives kept by preference. A number with no mark means an inactive call. Calls come from the whole dose curve; tested in HEK293T cells.
% is set by controls: 0 for no effect and ±100 for the full control effect; potency is the fitted concentration of half-maximal effect.

The nature of this experiment: High Throughput Screening for Foot and Mouth Disease Virus Antivirals. Note: read-out not given here; nearly all actives have a fitted effect of over 45% in size. The conditions noted are these: FMDV antiviral cell-based qHTS; series mostly up to 57.9 µM; activity change, negative = inhibition: at the top concentration. In general terms: qHTS replaces the single test concentration by a dilution series.
With `COc1ccc(NC(=O)N2CC3(CCN(C(C)=O)CC3)C2)cc1`, the “activity change, negative = inhibition” value is -13.1%. `CC(=O)Nc1cccc(NC(=O)CSc2cn(CC(=O)N3CCCC3)c3ccccc23)c1`: the “activity change, negative = inhibition” value was 2.42%. Still for that read-out and setting: for `c1ccc(CN2CCN(Cc3ccc4c(c3)CN(Cc3c[nH]c5ccccc35)CCO4)CC2)nc1` the value was -12.3%. With `O=S(=O)(c1ccccc1)N1CCC2(CC1)CN(Cc1nccs1)C2`, the “activity change, negative = inhibition” value is -5.22%. The same measure, in the same setting: for `O=C(Nc1ccccc1C(=O)N1CCOCC1)c1ccc(CSc2ccccc2)cc1` the value was 0%. Same read-out and setting: under `CCCCN(CC(=O)NC(C)(C)C)C(=O)C(=O)Nc1ccc2c(c1)OCCO2` stands 30.3%; under `O=C(NCCN1CCOCC1)c1cnn(-c2nccc(-c3cccs3)n2)c1C1CC1`, -14.6%. Regarding `CC(C)(C)OC(=O)NNc1c2ccccc2nc2ccccc12`, the Potency is 20 µM (active). On to `COc1cccc(CC(=O)Nc2nc(-c3ccc(OC)c(OC)c3)cs2)c1`, for which the Potency is 35.5 µM (active).

On to `COc1ccc(OCCCn2c(C3CC(=O)N(c4ccc(F)cc4)C3)nc3ccccc32)cc1` (configuration not stated), for which the “activity change, negative = inhibition” value is -10.8%. The same measure, in the same setting: under `COc1ccccc1CNc1cc(-c2ccccc2CN(C)C)ncn1` stands -23.5%; under `COc1cc(OC)cc(C(=O)Nc2ccc3nc(Nc4cccc(C(F)(F)F)c4)cc(C)c3c2)c1`, -14.2%; under `C[C@@H]1CN(Cc2ccc3c(c2)CN(Cc2ccc(Oc4ncccn4)cc2)CCO3)C[C@H](C)O1`, -3.92%. The same measure, in the same setting: for `COCCNC(=O)c1ccc2c(c1)N=C(C)c1cc(C)ccc1S2` the value was -1.97%. `CO[C@H]1C=CO[C@@]2(C)Oc3c(C)c(O)c4c(O)c(c(/C=N/N5CCN(C)CC5)c(O)c4c3C2=O)NC(=O)/C(C)=C\C=C[C@H](C)[C@H](O)[C@@H](C)[C@@H](O)[C@@H](C)[C@H](OC(C)=O)[C@@H]1C`: the “activity change, negative = inhibition” value was -20.7%. For the compound `COc1ccccc1CN1CC2(CCN(S(=O)(=O)c3ccccc3)CC2)C1`, the “activity change, negative = inhibition” value is 5.12%. Still for that read-out and setting: under `CCc1nccn1S(=O)(=O)c1cccc([N+](=O)[O-])c1` stands -18.2%. In the case of `COc1ccc2c(c1)c(=Cc1ccc(N(C)C)cc1)c1cc(-c3ccccc3)[n+](C)n12`, the Potency is 14.1 µM (active).

For `CCNc1nc2[nH]c(=O)c3c(c2s1)OC(N)=C(C#N)C3c1cccs1` (configuration not stated), the “activity change, negative = inhibition” value is 38.9%. Still for that read-out and setting: under `Cc1ccc2c(c1)c1c(c(=O)n(-c3ccccc3)c(=O)n1CC(=O)c1ccc(Cl)cc1)n2C` stands 7.15%; under `O=C(CSCc1cnn(-c2ccccc2)c1-n1cccc1)NCc1ccc(Cl)cc1`, -12.8%; under `CC(C)[C@@H]1NC(=O)[C@H](Cc2ccccc2)NC(=O)[C@@H](CC(=O)O)NC(=O)CNC(=O)[C@H](CCCNC(=N)N)NC1=O`, 1.14% [at 39.8 µM]. Turning to `COc1ccc(C2Nc3ccccc3C(=O)N2c2ccc(Cl)cc2)cc1Cn1cc([N+](=O)[O-])cn1` (configuration not stated), the Potency is 100 µM (active). Take `CCCCn1c(SCC(=O)N2CCCC2=O)nc2cc(S(N)(=O)=O)ccc21`: the “activity change, negative = inhibition” value was -13%. Still for that read-out and setting: under `CC(C)C(NS(=O)(=O)c1ccc(-c2ccc(Br)cc2)cc1)C(=O)O` (configuration not stated) stands 19.1%. Consider `COc1ccc(NC(=O)Nc2cccc(-c3noc(C)n3)c2)cc1`, for which the “activity change, negative = inhibition” value is 1.15%. Consider `O=C1Oc2ccccc2C(=O)/C1=C/c1ccccc1O`, for which the Potency was 28.2 µM (active).
